From PubChem BioAssay (NCATS) come the findings set out here.

Inconclusive results are not listed. A number with no mark means an inactive call. Calls of active or inactive are those of the source. Calls follow the shape of the dose curve; as a rule, active = well fitted cell-killing curve with a large enough effect; inconclusive = small, poorly fitted or top-dose-only effect; inactive = no such curve, though single readings can be large or run the other way. Starred links: 1 amine or outer side, 2 acyl side, 3 side chain; linkers in the order of their positions; H or OH if unused. Positions of bridges follow the written chain, without caps; N, C: chain ends. Non-standard residues stand in square brackets, D forms with d. Residues, ends and D or L forms follow the SMILES beside them. Chains are numbered I, II in the order given. Actinocin(9to1) = Cc1c2oc3c(C)ccc(C(=O)[*:1])c3nc-2c(C(=O)[*:2])c(N)c1=O; NMeV = CN[CH](C(=O)O)C(C)C; Sar = CNCC(=O)O
% is scaled to controls: 0 for no effect and ±100 for the full control effect; potency is read from the fitted curve at half-maximal effect.

The assay is described as follows: qHTS of pediatric cancer cell lines to identify multiple opportunities for drug repurposing: Primary screen for SK-N-SH cells (AID 1347098). Also: nearly all actives have a fitted effect of over 65% in size. Particulars: SK-N-SH viability, CellTiter-Glo luminescence, 48 h; series mostly up to 57 µM. The source says:
Drug repurposing or repositioning has been offered as a strategy for drug development in oncology programs. This approach has special potential for childhood cancers and other rare or orphan diseases, where the expected return on new drug development has been a disincentive to pharmaceuticals.
In this project we exploit the poly-pharmacology of drugs to discover new indications via phenotypic screening of a panel of 19 well-characterized cell lines derived from solid tumors seen in children and adolescents. The goal is to identify approved drugs with previously unrecognized anticancer properties that has the potential to reveal new mechanisms and biological processes involved in carcinogenesis or drug resistance. We employed a titration-based paradigm (quantitative high-throughput screening or qHTS), where all compounds were tested at multiple concentrations for their effect on cell viability. Concentration-response curves (CRCs) were derived directly from the primary screen, and both potency and efficacy values were used to identify compounds with robust bioactivity profiles. We screened the NIH Chemical Genomics Center (NCGC) Pharmaceutical Collection (NPC) and Mechanism Interrogation Plate (MIPE) small molecule collections of approved and investigational compounds against these cell lines; and measured metabolically active cells after 48 hours of compound treatment as a proxy for cell viability.
Assay Submitter: Nathalia J. Martinez, National Center for Advancing Translational Sciences, National Institutes of Health, Rockville, MD, USA; email: natalia.martinez@nih.gov
[1] Shen, M et al. Quantitative high-throughput phenotypic screening of pediatric cancer cell lines identifies multiple opportunities for drug repurposing. Oncotarget 2017 Dec 19;9(4):4758-4772. PMID 29435139.
The cells were obtained from University of North Carolina (UNC), Pediatric Preclinical Testing Program (PPT), and Coriell Institute (CI).
qHTS cell viability assay:
Cells were assayed in growth media at a density of 500-1,000 cells/well. Five microliters of cells were dispensed into 1,536-well, white, solid-bottom, TC-treated plates (Greiner Bio One) using a multidrop dispenser and incubated at 37 degrees C, 5% CO2, under a humidified atmosphere for 5 hours. Twenty-three nanoliters of compounds and controls (neutral control DMSO or positive control bortezomib at final concentration of 2.3 µM) were subsequently transferred by Kalypsys pintool. For primary screens, the MIPE collection was tested at 11-point dilutions (final concentrations range from 0.78 nM to 46 µM) and the NPC collection at 8-point dilutions (final concentrations range from 0.59 nM to 46 µM). Compounds tested in follow-up screens were assayed at 11-point dilutions. Cells were incubated for 48 hours, followed by addition of 3 µL of CellTiter-Glo (Promega). After a 15 min incubation at room temperature, samples were analyzed for luminescence intensity using a ViewLux High-throughput CCD imager equipped with clear filters.
In general terms: qHTS replaces the single test concentration by a dilution series.
On to `C=CC1=C(C(=O)O)N2C(=O)[C@@H](NC(=O)C(=NO)c3csc(N)n3)[C@H]2SC1`, for which the Potency entry is “inactive”. Same read-out and setting: under `COc1ccc2cc([S+]([O-])Cc3ncc(C)c(OC)c3C)nc2c1` stands “inactive”; under `c1cncc(CN2CCC(n3ncc4c(N5CCOCC5)nc(-c5ccc6[nH]ccc6c5)nc43)CC2)c1`, 19.2 µM (active); under `CCNC(=O)c1cc2c(-c3cc(OCCN4CCCC4)c(Cl)cc3Cl)nc(N)nc2s1`, 3.04 µM (active). The same measure, in the same setting: with `C=C(C)[C@@H]1CC[C@]2(C)CC[C@]3(C)[C@H](CC[C@@H]4[C@@]5(C)CC[C@H](O)C(C)(C)[C@H]5CC[C@]43C)[C@@H]12` the entry was “inactive”.

As for `C=C(C)[C@@H]1CC[C@]2(C(=O)O)CC[C@]3(C)[C@H](CC[C@@H]4[C@@]5(C)CC[C@H](O)C(C)(C)[C@@H]5CC[C@]43C)[C@@H]12`, the Potency entry is “inactive”. Same read-out and setting: under `COC(=O)[C@@H]1[C@H]2C[C@@H]3c4[nH]c5ccccc5c4CCN3C[C@@H]2CC[C@@H]1O` stands “inactive”; under `CCOC(=O)N1CCN([N+]([O-])=NOc2ccc([N+](=O)[O-])cc2[N+](=O)[O-])CC1`, 27.1 µM (active); under `CC(C)Oc1ccc(C(=O)N[C@H](CNC(=O)CN(C)C)Cc2ccc(-c3cn4cccc([C@H](C)O)c4n3)cc2)cc1Cl`, 15.2 µM (active). Still for that read-out and setting: with `OC[C@@H](O)[C@@H](O)[C@H](O)[C@@H](O)CO` the entry was “inactive”. Consider `CC(C)(C)[C@H](NC(=O)c1ccc(N)c(Cl)c1)C(=O)N1CCC[C@@H]1C(=O)N[C@H](C#N)CC(=O)O`, for which the activity change, negative = cytotoxic was 23.1% [at 6 µM]. Take `Nc1ccn(C[C@@H](CO)OCP(=O)(O)O)c(=O)n1`: the Potency entry was “inactive”. Still for that read-out and setting: under `O=C(c1ccc(F)cc1)N1CCC[C@H](c2nc(-c3ccc(F)cc3)no2)C1` stands 13.6 µM (active); under `NC(=O)c1ncn([C@@H]2O[C@H](CO)[C@@H](O)[C@@H]2O)c1N`, “inactive”; under `CC(=O)N1CCN(c2ccc(OCc3nn(C)c(C)c3-c3cccc4c(CCCOc5cccc6ccccc56)c(C(=O)O)n(Cc5cccnc5)c34)cc2)CC1`, 3.83 µM (active).

Take `N#CNC(=NCCCCCCOc1ccc(Cl)cc1)Nc1ccncc1`: the Potency is 0.0607 µM (active).

Turning to `C[C@H](CCC(=O)O)[C@H]1CCC2C3C[C@H](O)[C@@H]4C[C@H](O)CC[C@]4(C)C3CC[C@@]21C` (stereo not given in full), the Potency entry was “inactive”. Still for that read-out and setting: under `C=CC(=O)Nc1ccc2ncnc(Nc3ccc(OCc4cccc(F)c4)c(Cl)c3)c2c1` stands 0.171 µM (active); under `C=C[C@@H]1CN2CCC1C[C@H]2[C@H](O)c1ccnc2ccc(OC)cc12` (stereo not given in full), “inactive”. Same read-out and setting: with `CCOC(=O)[C@H](CCc1ccccc1)N[C@@H](C)C(=O)N1[C@@H](C(=O)O)C[C@H]2CCC[C@@H]21` the figure was 4.82 µM (active). The same measure, in the same setting: under `CN(C)CC(=O)N1CCC(c2ccc(NC(=O)c3ncc(C#N)[nH]3)c(C3=CCCCC3)c2)CC1` stands 1.21 µM (active); under `CCCCCCCCCCCCCCCC(=O)OC[C@@H](NC(=O)C(Cl)Cl)[C@H](O)c1ccc([N+](=O)[O-])cc1`, “inactive”. For `CC1(C)[C@H](O[C@H]2O[C@H](C(=O)O)[C@@H](O)[C@H](O)[C@H]2O[C@@H]2O[C@H](C(=O)O)[C@@H](O)[C@H](O)[C@H]2O)CC[C@@]2(C)[C@H]1CC[C@]1(C)[C@H]2C(=O)C=C2[C@H]3C[C@@](C)(C(=O)O)CC[C@]3(C)CC[C@]21C`, the Potency entry was “inactive”. Still for that read-out and setting: with `NC1=N[C@H]2[C@H](CS[C@H]2CCCCC(=O)O)N1` the entry was “inactive”; with `Cc1cnc(NC(=O)Nc2cc(Br)c(C)cc2OC[C@@H]2CNCCO2)cn1`, “inactive”. Same read-out and setting: under `Cc1c2oc3c(C)ccc(C(=O)NC4C(=O)NC(C(C)C)C(=O)N5CCCC5C(=O)N(C)CC(=O)N(C)C(C(C)C)C(=O)OC4C)c3nc-2c(C(=O)NC2C(=O)NC(C(C)C)C(=O)N3CCCC3C(=O)N(C)CC(=O)N(C)C(C(C)C)C(=O)OC2C)c(N)c1=O` (stereo not given) (I: TVP[Sar][NMeV] / II: TVP[Sar][NMeV]; ester I:1-I:C, II:1-II:C; linker I:N-II:N via Actinocin(9to1); configuration not given here) stands 0.001 µM (active). For the molecule `COc1cc(O)c2c(c1)C1OC1C[C@H](O)[C@H](O)C(=O)C=CC[C@H](C)OC2=O` (stereo not given in full), the Potency was 6.07 µM (active). Regarding `CCS(=O)(=O)Nc1ccc2[nH]c(O)c(C(=Nc3ccc(CN4CCCCC4)cc3)c3ccccc3)c2c1`, the Potency is 1.21 µM (active). Same read-out and setting: with `CCc1ccc(C(=O)Nc2cc(CN3CCN(C)CC3)cc(C(F)(F)F)c2)cc1C#Cc1cnc2ccnn2c1` the figure was 24.1 µM (active); with `O=C1NC(=O)[C@@H](c2cn3c4c(cccc24)CCC3)[C@H]1c1c[nH]c2ccccc12`, “inactive”. Turning to `C#Cc1cccc(Nc2ncnc3cc(OCCOC)c(OCCO)cc23)c1`, the Potency was 3.83 µM (active).

As to `CC1(C)CC(O)CC(C)(C)N1[O]`, the Potency entry is “inactive”. Still for that read-out and setting: under `CN(C)CCN1C(=O)c2cccc3cc(N)cc(c23)C1=O` stands 21.5 µM (active). Still for that read-out and setting: under `Cn1cc(C=CC(=O)c2cccc(F)c2)cc1C=CC(=O)NO` stands 24.1 µM (active); under `Nc1nc(=O)n([C@H]2CSC(CO)O2)cc1F` (stereo not given in full), “inactive”.

Turning to `O=c1ccn([C@@H]2O[C@H](CO)[C@H](O)[C@@H]2F)c(=O)[nH]1`, the Potency was 9.61 µM (active). Same read-out and setting: under `CC[C@@]1([C@@H]2O[C@@H]([C@H]3O[C@@](O)(CO)[C@H](C)C[C@H]3C)C[C@H]2C)CC[C@H]([C@]2(C)CC[C@]3(C[C@H](O)[C@@H](C)[C@@H]([C@@H](C)[C@@H](OC)[C@H](C)C(=O)O)O3)O2)O1` stands 10.5 µM (active); under `CC(O)(C#Cc1ccc2c(c1)N(c1nc(N)ncc1Cl)CC2)c1nccs1` (stereo not given), 21.5 µM (active). Same read-out and setting: under `CC(C)C[C@H](NC(=O)[C@@H](NC(=O)c1cccc(-c2ccccc2)n1)[C@@H](C)O)B(O)O` stands 0.0607 µM (active); under `Cn1cnc(=N)c2[nH]cnc21`, 1.92 µM (active).
